Lassa entry inh = Lassa virus entry inhibition; Lassa virus pseudotype entry inhibition, cell reporter; Potency, µM (series often up to 37.9 µM), actives largely listed as inhibitors; hit rate 1.2% among 300,000; AID 540256; calls by dose curve; tested in HEK293 cells; also: nearly all actives have a fitted effect of over 50% in size
Marburg entry inh = blocks Marburg virus binding to or entry into cells | hit rate 1.8% among 300,000 | Potency, µM (series often up to 37.8 µM), hits mostly inhibitors | Marburg virus pseudotyped entry inhibition, cell reporter | AID 540276; calls by dose curve; tested in HEK293 cells
FMDV antiviral = blocks foot and mouth disease virus | AID 1159524 | hit rate 1.2% among 410,000 | FMDV antiviral cell-based qHTS | Potency, µM (series often up to 57.9 µM), actives largely listed as inhibitors; calls by dose curve; tested in HEK293T cells; also: read-out not given here; nearly all actives have a fitted effect of over 45% in size
HCMV inh = blocks human cytomegalovirus replication; HFF cells, HCMV-luciferase reporter, 72 h; active compounds read low; activity change, negative = inhibition, % at 57.5 µM; hit rate 4.5% among 410,000; in the data active = activity change below about -60%; inconclusive = no clear call, values can overlap the other calls; inactive = above about -39%
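Luciferase read-out from HCMV-luciferase-infected HFFs (MOI 1 PFU/cell) 72 h post infection at 37C; compounds added after 16 h cell attachment; activity normalized between buffer-only basal and Salinomycin (10uM) inhibitor controls.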
HCV inhibitor = inhibitors of hepatitis C virus infection; hit rate 3.4% among 340,000; Potency, µM (doses to about 41.8 µM), most hits filed as inhibitors; Huh7.5.1 HCVcc-Cre infection, luciferase reporter, 44 h; active = well fitted inhibition curve with a large enough effect; inconclusive = small, poorly fitted or top-dose-only effect, or another doubt; inactive = no such curve, though single readings can be large or run the other way
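Infectious HCVcc-Cre (~0.5 moi) was added to cells just after compound, with cells seeded 4 h earlier at 1,000 per well. Luciferase activity after 44 h culture reported infection; substrate was incubated 15 min at room temperature before reading.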
Each line names hits and unclear results; the compound was inactive in the other large screens. Rows were chosen to be rich in hits. Some 7.9% of all compounds tested hit in one or more screens of this group.

NS(=O)(=O)c1ccc(CCNC(=O)Nc2ccc(Cl)c(Cl)c2)cc1	Marburg entry inh inconclusive, FMDV antiviral 25µM, HCMV inh inconclusive, HCV inhibitor inconclusive
COc1ccc(Nc2nc(N3CCN(S(C)(=O)=O)CC3)nc3ccccc23)c(OC)c1	none
CCN(CC)S(=O)(=O)c1cccc(C(=O)Nc2ccccc2C(=O)Nc2ccc(OC)cc2)c1	Lassa entry inh inconclusive (no result: Marburg entry inh, HCV inhibitor)
Cc1cccc(C(=O)Nc2sc3c(c2C(=O)O)CCC3)c1	FMDV antiviral inconclusive (no result: Lassa entry inh, Marburg entry inh)
O=C(CSc1nc2nn(-c3ccccc3)c(=O)c-2c2n1CCCCC2)c1ccc(O)c(O)c1	Lassa entry inh inconclusive, Marburg entry inh inconclusive, HCV inhibitor inconclusive (no result: HCMV inh)
COC(=O)c1ccccc1NC(=O)c1sc(N)nc1C	HCMV inh -101
COc1ccc2ccccc2c1/C=N/NC(=O)c1ccc(C)nc1	HCV inhibitor inconclusive (no result: Lassa entry inh, Marburg entry inh)
CCCCN=c1scc(-c2ccc3c(c2)NC(=O)CO3)n1N=C1CCCC1	Lassa entry inh inconclusive, Marburg entry inh inconclusive, FMDV antiviral 25.1µM, HCMV inh -75.6, HCV inhibitor 7.94µM
COc1ccccc1CCNC(=O)c1cc(COc2cccc(C(F)(F)F)c2)on1	HCMV inh active, HCV inhibitor inconclusive (no result: Lassa entry inh, Marburg entry inh)
O=C(Nc1cc(Oc2ccccc2)cc([N+](=O)[O-])c1)C12CC3CC(C1)CC(n1cnc(Cl)n1)(C3)C2	Lassa entry inh inconclusive, Marburg entry inh inconclusive, HCV inhibitor 10µM
O=C(NCC(c1cccnc1)N1CCc2ccccc2C1)C(=O)Nc1cccc(Cl)c1 (stereo not given)	none (no result: Marburg entry inh, HCV inhibitor)
COc1ccc(C2C(C#N)=C(N)Oc3c2sc2nc(C)cc(C)c32)cc1 (stereo not given)	Lassa entry inh inconclusive, Marburg entry inh inconclusive, FMDV antiviral 39.8µM, HCMV inh -68.1, HCV inhibitor inconclusive
CCn1c2ccc(OC)cc2c2nc3ccccc3nc21	HCV inhibitor 7.9µM
CCN1CCN(c2ccc(NC(=O)c3ccc4c(c3)[nH]c(=O)n4Cc3ccc(OC)cc3)cc2)CC1	Lassa entry inh inconclusive, Marburg entry inh 7.9µM, HCMV inh inconclusive, HCV inhibitor inconclusive
CCOC(=O)c1cnc2c(C(F)(F)F)cccc2c1N1CCOCC1	FMDV antiviral 32µM, HCMV inh inconclusive, HCV inhibitor inconclusive
O=C(CSc1nc(=O)[nH]c2c1CCCC2)Nc1cc(C(F)(F)F)cc(C(F)(F)F)c1	FMDV antiviral inconclusive
CCOc1ccc(CS[C@@H](CC(=O)O)C(=O)O)cc1	none (no result: Lassa entry inh, FMDV antiviral, HCMV inh, HCV inhibitor)
CCOc1ccccc1-n1c(CN2CCN(C(=O)c3ccco3)CC2)nc2ccccc2c1=O	HCMV inh -105
CN(C)c1ccc(-c2ccnc3c2CC(C)(C(=O)NCc2ccco2)O3)cc1 (stereo not given)	none (no result: Lassa entry inh, Marburg entry inh, HCV inhibitor)
COc1ccc(N2CCN(C(=O)c3cc4c(s3)-c3ccccc3S(=O)(=O)C4)CC2)cc1	Marburg entry inh inconclusive, HCV inhibitor 10µM
CCOC(=O)CCN1C(=O)[C@H]2[C@H]3[C@H](O)[C@H](O)C/C(=N\NC(=O)OCc4ccccc4)[C@@H]3CC[C@H]2C1=O	none (no result: Lassa entry inh, FMDV antiviral, HCMV inh, HCV inhibitor)
COc1nc(NCCc2ccc(OC)c(OC)c2)nc(OC)n1	HCMV inh -99
CCCN(C(=O)COc1ccc(C(C)=O)cc1OC)C1CCS(=O)(=O)C1 (stereo not given)	none (no result: Lassa entry inh, Marburg entry inh)
CCCCCCN1CCN(C2CN(Cc3ccc(C)cc3)S(=O)(=O)C2)CC1 (stereo not given)	Lassa entry inh 6.28µM (no result: Marburg entry inh, HCV inhibitor)
O=C(Cc1ccc([N+](=O)[O-])cc1)N/N=C/c1ccc([N+](=O)[O-])o1	HCV inhibitor 14.1µM (no result: Lassa entry inh, Marburg entry inh)
Cc1ccn2cc(-c3ccc(NS(=O)(=O)c4ccccc4)cc3)nc2c1	Marburg entry inh inconclusive, HCV inhibitor 11µM
Cc1ccc2nc(CSc3nnc(-c4ccco4)n3-c3ccccc3)cc(=O)n2c1	HCMV inh -104.6
Cn1nc(C(F)(F)F)c(/C=N/OC(=O)c2ccccc2)c1Sc1ccc(Cl)cc1	Lassa entry inh inconclusive, Marburg entry inh inconclusive, FMDV antiviral inconclusive, HCMV inh -63, HCV inhibitor inconclusive
CCc1ccccc1N1CC(c2nc3ccccc3n2CCC2CCCCC2)CC1=O (stereo not given)	Lassa entry inh inconclusive, Marburg entry inh inconclusive, FMDV antiviral inconclusive, HCMV inh -108 (no result: HCV inhibitor)
COc1ccc(/C=C/C(=O)N2CCc3c(cnc(C)c3CNS(=O)(=O)c3cccs3)C2)cc1	none (no result: Lassa entry inh, Marburg entry inh, HCMV inh, HCV inhibitor)
CC(C)C[C@@H](COc1ccccc1)N1CCN(Cc2ccccc2)CCC1=O	HCMV inh -102 (no result: Lassa entry inh, Marburg entry inh)
CS/C(Nc1cc(Cl)ccc1Cl)=C(/C#N)C(=O)c1ccco1	Lassa entry inh 5µM, Marburg entry inh inconclusive, FMDV antiviral inconclusive
COc1ccc([N+](=O)[O-])cc1NC(=O)CCSCCc1ccccn1	Marburg entry inh inconclusive
NNC(=O)Cc1cccc2ccc(Cl)cc12	none (no result: Lassa entry inh, Marburg entry inh, HCV inhibitor)
c1ccc(-c2csc(Nc3ncccn3)n2)cc1	Marburg entry inh inconclusive
O=[N+]([O-])c1ccc(Oc2ccc(S(=O)(=O)N3CCCCC3)cc2)cc1	Marburg entry inh inconclusive, FMDV antiviral inconclusive, HCMV inh -63.3, HCV inhibitor inconclusive
CC1(C)C=Cc2c(ccc3c2OC[C@H](c2ccc(O)cc2O)C3)O1	HCMV inh inconclusive, HCV inhibitor inconclusive (no result: Lassa entry inh, Marburg entry inh)
COCCn1c(SCc2nc3scc(-c4ccc(Cl)cc4)c3c(=O)[nH]2)nnc1-c1cccc(C)c1	Marburg entry inh inconclusive, FMDV antiviral 40µM, HCMV inh inconclusive, HCV inhibitor inconclusive
Cc1c(Cl)cccc1Nc1n[nH]c(=S)s1	HCMV inh -66
NC(=O)C1CCN(CC(O)CSc2ccccc2)CC1 (stereo not given)	none (no result: Lassa entry inh, Marburg entry inh)
COc1ccc(-c2nc3c(c(=O)n(C)c(=O)n3C)n2CC2CC(c3ccccc3)=NO2)cc1OC (stereo not given)	Marburg entry inh inconclusive, HCV inhibitor 5.6µM
O=C(NCC1Cc2cc(-c3cnc4ccccc4c3)cc(F)c2O1)c1cnsn1 (stereo not given)	none (no result: Lassa entry inh, Marburg entry inh, HCMV inh, HCV inhibitor)
O=S(=O)(Nc1ccc(O)c2ncccc12)c1ccccc1F	none (no result: Lassa entry inh, Marburg entry inh, HCV inhibitor)
COC(=O)C1OC(=O)C2OC23[C@]2(C)C(O)CC4C(C)(C)C(OC(C)=O)CC(OC(C)=O)[C@@]4(C)C2CC[C@@]13C (stereo not given in full)	none (no result: Lassa entry inh, Marburg entry inh, HCMV inh, HCV inhibitor)
Cc1cc(C)n(-c2nc(Nc3ccccc3)nc(-n3nc(C)cc3C)n2)n1	none (no result: FMDV antiviral)
COc1ccc(-n2c(=O)c(CCc3ccccc3)nc3cncnc32)cc1	none (no result: Lassa entry inh, Marburg entry inh, HCMV inh, HCV inhibitor)
CCCCCCn1c(CN2CCCCC2C)nc2c1c(=O)n(C)c(=O)n2C (stereo not given)	Marburg entry inh inconclusive, HCV inhibitor 25.1µM (no result: FMDV antiviral)
COc1cccc(C(=O)Nc2sc3c(c2C(=O)O)CCCC3)c1	Lassa entry inh 10µM, Marburg entry inh 11µM, HCV inhibitor 13µM
CCOc1ccc(NC(=O)c2ccc(F)c(S(=O)(=O)NCc3ccc4c(c3)OCO4)c2)cc1	FMDV antiviral inconclusive, HCMV inh -81 (no result: Marburg entry inh, HCV inhibitor)
CCCCN(CC)CCCNC(=O)c1cc2c(=O)n(CC)c3ccccc3c2s1	Marburg entry inh 11µM, HCV inhibitor 25µM
CC(=O)N1CCN(CC(=O)Nc2ccc(C)c(S(=O)(=O)N(C)C)c2)CC1	Marburg entry inh inconclusive, HCMV inh inconclusive
COc1cc2c3c(c1)C(C)=CC(C)(C)N3C(=O)C2=O	Marburg entry inh inconclusive, HCMV inh -85
Cc1c(OCC(=O)NCCCN2CCCC2=O)ccc2c3c(c(=O)oc12)CCC3	HCMV inh inconclusive (no result: Lassa entry inh, Marburg entry inh)
O=C(Oc1c(CN2CCOCC2)cc(Cl)c2cccnc12)c1ccccc1Cl	Lassa entry inh inconclusive, Marburg entry inh inconclusive, HCMV inh -98.0, HCV inhibitor inconclusive

Bioassay records (PubChem BioAssay)
